# In PubChem BioAssay (EPA / NIEHS):
# A structure can be active in one record and inactive in another. Activity calls are given as the source filed them. The calls were made as follows: active = hit-call score of the fitted dose curve at least 0.9, where 1 is the maximum; inactive = score below 0.9.
# Biological target: Heat shock factor protein 1 (Homo sapiens) (UniProt Q00613)
# Assay: ATG_HSE_CIS: Attagene CIS-FACTORIAL HepG2 Assay for human Heat Shock Transcription Factor 1 (HSE) (AID 2282953)
# Conditions: HepG2 HSE cis-reporter, Attagene RNA transcription; actives raise or lower the signal
# Procedure: ATG_CIS is a cell-based, multiplexed-readout assay that uses HepG2, a human liver cell line, with measurements taken at 24 hours after chemical dosing in a 24-well plate.ATG_HSE_CIS is one of 52 assay component(s) measured or calculated from the ATG_CIS assay. It is designed to make measurements of mRNA induction, a form of inducible reporter, as detected with fluorescence intensity signals by Reverse transcription polymerase chain reaction (RT-PCR) and Capillary electrophoresis technology.Data from the assay component ATG_HSE_CIS was analyzed into 1 assay endpoint. This assay endpoint, ATG_HSE_CIS, was analyzed with bidirectional fitting relative to DMSO as the negative control and baseline of activity. Using a type of inducible reporter, measures of mRNA for gain or loss-of-signal activity can be used to understand the reporter gene at the transcription factor-level as they relate to the gene HSF1. Furthermore, this assay endpoint can be referred to as a primary readout, because this assay has produced multiple assay endpoints where this one serves a reporter gene function. To generalize the intended target to other relatable targets, this assay endpoint is annotated to the dna binding intended target family, where the subfamily is heat shock protein.
# Human liver HepG2 cells are transiently transfected with multiple reporter transcription units (MRTUs) in 6-well plates using FuGene 6 reagent (Roche; 3 ml FuGene/1 mg DNA). The MRTU constructs are regulated by a cis-regulating element (promoter). […] A major difference between the CIS and TRANS system is that in CIS activities of endogenous TFs are measured, whereas the TRANS assay evaluates changes in activities of exogenous, chimeric NR-Gal4 proteins. […] At the end of 24 hour incubation, total RNA was isolated using TriZol reagent (Invitrogen). The isolated RNA is then reverse-transcribed using oligo(dT) primer and Mo-MLV reverse transcriptase (Invitrogen) with DNAse I (Ambion) treatment for 30 min. The one-tenth of the produced cDNA was amplified by PCR using Taq DNA polymerase (Invitrogen) and two reporter sequence-specific primers. The PCR products were fluorescently labeled by primer extension with 6-arboxyfluorescein (6-FAM) 5'-labeled reporter sequence-specific primer (2 min at 95 C, 20 s at 68 C and 10 min at 72 C) and these products were digested with 5U of HpaI (New England Biolabs) for 2h at 37 C. The fragments were purified using Qiaquick PCR columns (Qiagen), analyzed on an ABI 3130xL genetic analyzer (Applied Biosystems) with peak positions identified by using a set of X-rhodamine (ROX)-labeled MapMarker1000 molecular weight standards (BioVentures). The raw capillary electrophoresis data was processed using Attagraph software (Attagene).
# Chain of Heat shock factor protein 1 (Homo sapiens) (Q00613 whole entry, looked up): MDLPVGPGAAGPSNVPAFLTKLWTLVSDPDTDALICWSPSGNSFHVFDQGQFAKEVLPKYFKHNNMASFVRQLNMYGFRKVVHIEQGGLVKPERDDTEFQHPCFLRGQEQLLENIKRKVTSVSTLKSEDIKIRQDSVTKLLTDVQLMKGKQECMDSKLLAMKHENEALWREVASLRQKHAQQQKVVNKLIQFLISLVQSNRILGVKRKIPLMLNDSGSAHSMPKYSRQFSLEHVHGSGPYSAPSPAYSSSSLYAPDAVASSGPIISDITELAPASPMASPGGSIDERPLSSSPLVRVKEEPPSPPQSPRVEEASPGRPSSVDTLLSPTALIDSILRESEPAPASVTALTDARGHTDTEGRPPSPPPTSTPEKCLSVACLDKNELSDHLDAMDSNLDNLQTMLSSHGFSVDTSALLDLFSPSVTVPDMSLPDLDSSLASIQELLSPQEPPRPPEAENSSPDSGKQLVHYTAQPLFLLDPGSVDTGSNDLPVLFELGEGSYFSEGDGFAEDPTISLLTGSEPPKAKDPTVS
SMILES,outcome,AC50
O=C(O)c1ccccc1O,inactive,–
O=S1(=O)CC=CC1,inactive,–
CCC(C)(C)c1cc(O)c(C(C)(C)CC)cc1O,–,49.3 µM (active)
CC(C)Cc1ccc(C(C)C(=O)O)cc1 (stereo not given),inactive,–
C=CC(=O)OCCCCCC,inactive,–
Cc1cc(N)n(-c2ccccc2)n1,inactive,–
Cc1cccc(C)c1,inactive,–
C=C1CC[C@H]2O[C@]2(C)CC[C@@H]2[C@@H]1CC2(C)C,inactive,–
CC1=CC(C)C(C=O)C(C)C1 (stereo not given) (tested in a mixture with another compound),inactive,–
Brc1cc(Br)cc(Br)c1,inactive,–
CC(=O)c1ccc(C)cc1,inactive,–
CC(C)(C)c1ccc(S)cc1,inactive,–
CCOC(=O)CCCCCCCCC(=O)OCC,inactive,–
CCCCCCCC(=O)N(C)C,inactive,–
CC(=O)OC(C)(C)C1CC=C(C)CC1 (stereo not given),inactive,–
C=CCOC(=O)/C=C\C(=O)OCC=C,–,164 µM (active)
CC(=O)CC(=O)N(C)C,inactive,–
Cc1cccc(O)c1,inactive,–
OC[C@H]1O[C@@H](O[C@H]2[C@H](O)[C@@H](O)[C@H](O)O[C@@H]2CO)[C@H](O)[C@@H](O)[C@H]1O,inactive,–
CC(=N[Si](C)(C)C)O[Si](C)(C)C,inactive,–

SMILES,outcome,AC50
CC1(C)[C@H](C=C(Cl)Cl)[C@H]1C(=O)OCc1cccc(Oc2ccccc2)c1,inactive,–
COc1ccc(C(C)=O)cc1,inactive,–
Nc1ccc(N)c([N+](=O)[O-])c1,inactive,25.9 µM (active)
CCOC(=O)CC(C)C,inactive,–
CCOC(=O)C(=O)OCC,inactive,–
NC(=O)c1cccnc1,inactive,–
CCCO[Si](OCCC)(OCCC)OCCC,inactive,–
CCCC1CCC(=O)CC1,inactive,–
CCCCCCCOC(C)=O,inactive,–
CCCCCCCCCCCCOCCOS(=O)(=O)O,inactive,–
CCc1cccc(O)c1,inactive,–
CC1=C(C=O)C(C)(C)CCC1,inactive,–
ClCCOCCOCCCl,inactive,–
CCCCCCCCCCCCS,inactive,–
C=C(C)C(=O)OCCC(C)OC(=O)C(=C)C (stereo not given),inactive,–
CC(C)N1C(=O)c2ccccc2C1=O,inactive,–
CC(O)CNCC(C)O (stereo not given),inactive,–
c1ccc(Sc2ccccc2)cc1,inactive,–
O=C(OCc1ccccc1)c1ccccc1O,inactive,–
